Assay results taken from PubChem BioAssay (NCI).
The panel holds about 83,000 compounds, 20% with a hit somewhere; the sample as a whole holds those more often.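 A percent growth of 40 corresponds to 60% growth inhibition; 0 means no net growth; -100 means all cells died. Active threshold: below 10.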 A number with no mark means an inactive call. Activity calls are given as the source filed them.

Experiments:
Assay in all cases: NCI-60 one-dose screen, 48 h (100 = growth as untreated, 0 = no growth, -100 = all killed)
Conditions in all cases: 10 µM unless noted
MOLT-4 leukemia = test system: MOLT-4 leukemia
SR leukemia = test system: SR leukemia
RPMI-8226 leukemia = test system: RPMI-8226 leukemia
OVCAR-8 ovarian = test system: OVCAR-8 ovarian
OVCAR-5 ovarian = test system: OVCAR-5 ovarian
OVCAR-4 ovarian = test system: OVCAR-4 ovarian
SK-OV-3 ovarian = test system: SK-OV-3 ovarian
IGROV1 ovarian = test system: IGROV1 ovarian
OVCAR-3 ovarian = test system: OVCAR-3 ovarian
HS 578T breast = test system: HS 578T breast
NCI/ADR-RES ovarian = test system: NCI/ADR-RES ovarian
T-47D breast = test system: T-47D breast
BT-549 breast = test system: BT-549 breast
MDA-MB-435 melanoma = test system: MDA-MB-435 melanoma
SW-620 colon = test system: SW-620 colon
MCF7 breast = test system: MCF7 breast
HCT-116 colon = test system: HCT-116 colon
HCC-2998 colon = test system: HCC-2998 colon
KM12 colon = test system: KM12 colon

Row | SMILES | growth (MOLT-4 leukemia) | growth (SR leukemia) | growth (RPMI-8226 leukemia) | growth (OVCAR-8 ovarian) | growth (OVCAR-5 ovarian) | growth (OVCAR-4 ovarian) | growth (SK-OV-3 ovarian) | growth (IGROV1 ovarian) | growth (OVCAR-3 ovarian) | growth (HS 578T breast) | growth (NCI/ADR-RES ovarian) | growth (T-47D breast) | growth (BT-549 breast) | growth (MDA-MB-435 melanoma) | growth (SW-620 colon) | growth (MCF7 breast) | growth (HCT-116 colon) | growth (HCC-2998 colon) | growth (KM12 colon)
1 | c1ccc2c(c1)O[As](O[As]1Oc3ccccc3O1)O2 | 19.2% | 2.68% (active) | -14.9% (active) | 23.3% | 40.6% | 40.3% | 75.6% | 6.22% (active) | 14.2% | 38.8% | 50.1% | 14.3% | 17.6% | 41.2% | 25.5% | 12.7% | 43.1% | 65.8% | 69.8%
2 | O=P(O)(Nc1ccccc1)Nc1ccccc1 | 43.6% | 104% | 91.8% | 103% | 90.1% | 99.9% | 110% | 90.6% | 94.4% | 94.5% | 76.9% | 97% | 100% | 88.5% |  | 97.3% | 89.1% |  | 95.9%
3 | CC1=C([Te]c2ccccc2)C(=O)c2ccccc2C1=O | 31.4% | 21.4% | -32.9% (active) | -15.9% (active) | -72.3% (active) | -72.4% (active) | -37.8% (active) | -21.5% (active) | -77.5% (active) | -22.4% (active) | -23.1% (active) | -51.9% (active) | -30.7% (active) |  | -88.2% (active) | -77.3% (active) | -40.5% (active) | -66.4% (active) | -60.7% (active)
4 | CC1(C)S[C@H]2CC[C@H]3OC(=O)[C@@H]1N23 | 75.1% | 92.6% | 79.5% | 102% | 91.1% | 97.2% | 111% | 39.4% | 132% | 112% | 93.8% | 104% | 85.3% | 93.3% | 113% | 103% | 103% |  | 111%
5 | CCN1C(=O)CC(=O)N(CC)C1=S | 109% | 101% | 104% | 109% | 85.7% | 89.9% | 99.7% | 98.5% | 112% | 102% | 73.9% | 98.1% | 94.5% | 105% | 108% | 100% | 93.8% |  | 106%
6 | C[C@]12CCc3sc(Nc4ccc(F)cc4F)nc3C1=CC[C@@H]1[C@@H]2CC[C@]2(C)C(=O)CC[C@@H]12 | 3.63% (active) | 0.71% (active) | -20.8% (active) | 45.2% | 91.8% | 66.7% | 84.1% | 62.1% | -4.15% (active) | 55.3% | 67.6% | 48.9% | 59.6% |  | 7.16% (active) | 14.6% | -23.3% (active) | 71.6% | 57.1%
7 | Oc1ccccc1C=NCCN=Cc1ccccc1O | 106% | 98.5% | 95.1% | 110% | 104% | 109% | 102% | 118% | 102% | 106% | 103% |  | 106% | 108% | 100% | 97.7% | 94.2% | 105% | 104%
